Drawing on PubChem BioAssay AID624256 (NMMLSC, 2012), this text covers GFP+ MAC1+ double positive, normalized GFP-positive differentiation and outcome for 42 molecules.

Screen size: about 360,000 compounds; about 3,700 (1%) were called active. Inconclusive results (about 2%) are left out.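 How the source made its calls: active means normalized GFP-positive differentiation at or above the plate's own cutoff, the solvent-only control mean plus 3 SD; inconclusive means no clear call, values can overlap the other calls; inactive means the rest.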 The list comes from a sample in which actives are over-represented; it also holds similar structures and randomly drawn compounds.

A short description of this test: induction of myeloid progenitor differentiation, primary screen, cell-based, flow cytometry, MLPCN library (AID 624256).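 On GFP+ MAC1+ double positive: cells exposed to compound for four days before flow analysis.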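 On normalized GFP-positive differentiation: cells exposed to compound for four days before flow analysis; 0% = DMSO wells and 100% = fulvestrant positive control at 5 µM.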 As to conditions: ER-HoxA9 myeloid progenitors, lysozyme-GFP differentiation, at 10 µM; GFP+ MAC1+ double positive: measured here: differentiation confirmed by MAC1 staining, stronger effect = higher value; normalized GFP-positive differentiation: stronger effect = higher value. Background: A flow cytometer gives signals particle by particle.
Turning to `CN(C)c1ccc(/C=C2\NC(=S)N(Cc3ccccc3)C2=O)cc1`, the GFP+ MAC1+ double positive turned out to be 23.7% and the normalized GFP-positive differentiation is 207% (active).

Take `CC(C)C[C@H]1CNC(=O)C(=O)N1C[C@H]1CCCN1C[C@H](Cc1ccc(O)cc1)N1C[C@H](CC(C)C)N(CC2CCCCCC2)C(=O)C1=O`: the GFP+ MAC1+ double positive stood at 1.3% and the outcome was inactive.

In the case of `Cn1c(=O)c2cc(NC(=O)NCCc3cccs3)ccc2n1Cc1cccc(C(F)(F)F)c1`, the GFP+ MAC1+ double positive came out at 1.6% and the result was inactive.

As to `Fc1cccc(Cc2c(-c3cccc(Cl)c3)nc3ccc(Br)cn23)c1`, the GFP+ MAC1+ double positive came to 0.4% and the result was inactive.

For `CCOc1ccc2[nH]c(=S)sc2c1`, the GFP+ MAC1+ double positive was 0% and the call was inactive.

In the case of `COc1ccc2c(c1)c1ncn(Cc3ccccn3)c(=O)c1n2C`, the GFP+ MAC1+ double positive was found to be 0.7% and the outcome was inactive.

For `Fc1ccc(-c2ccc(NCCN3CCOCC3)nn2)cc1`, the GFP+ MAC1+ double positive was 0.2% and the call was inactive.

Consider `CSc1ccc(CN2CCC2(C)C(=O)Nc2ccc(C)c(O)c2)cc1` (centres undefined), for which the GFP+ MAC1+ double positive is 0.4% and the call was inactive.

In the case of `COc1ccc(/C=C/C(=O)c2c(O)cc(OC)cc2OC)cc1`, the GFP+ MAC1+ double positive was found to be 1.7% and the result was inactive.

`CCCCc1c(-c2ccc(Br)cc2)ncn1CCc1ccccc1OC`: the GFP+ MAC1+ double positive was 2.9% and the outcome was inactive.

Take `O=C(NCc1ccccc1Cl)C1CCCN1S(=O)(=O)c1ccc(F)cc1` (centres undefined): the GFP+ MAC1+ double positive was 0.6% and the result was inactive.

On to `Cc1ccc(F)c(S(=O)(=O)NC(=O)C2(C)CCN2C(=O)c2ccco2)c1` (centres undefined), for which the GFP+ MAC1+ double positive was 0.9% and the molecule was called inactive.

On to `CCS(=O)(=O)c1cc([N+](=O)[O-])c(Sc2ccccc2N)s1`, for which the GFP+ MAC1+ double positive is 1.1% and the normalized GFP-positive differentiation is 150% (active).

Consider `CCOc1ccc(CCN2C(=O)C(=O)N([C@@H](CC(C)C)CN3CCC[C@H]3CN3C(=O)C(=O)NC[C@@H]3Cc3ccccc3)C[C@@H]2CC(C)C)cc1`, for which the GFP+ MAC1+ double positive was found to be 1.6% and the outcome was inactive.

Take `CC(=O)Nc1cncc(-c2ccccc2CO)n1`: the GFP+ MAC1+ double positive is 0.4% and the molecule was called inactive.

With `O=C(NNC(=S)NCc1ccco1)C(c1ccccc1)c1ccccc1`, the GFP+ MAC1+ double positive is 5.5% and the normalized GFP-positive differentiation was 175% (active).

For `CCOC(=O)c1c(-c2cccc(C)c2)csc1NC(=O)c1c(-c2ccccc2)noc1C`, the GFP+ MAC1+ double positive was determined as 15.3% and the normalized GFP-positive differentiation was 89% (active).

Turning to `O=C(CSc1cccc[n+]1[O-])c1ccc(Cl)cc1`, the GFP+ MAC1+ double positive is 0.4% and the result was inactive.

For the molecule `CCCCCCCCN1C(=O)[C@H](CC(=O)NCc2cccc3ccccc23)C[C@@]2(C(=O)OC)CCCCC=C12`, the GFP+ MAC1+ double positive was determined as 1.4% and the call was inactive.

`Cc1ccc(-c2cnc(C(O)c3cccc(C)c3C)[nH]2)cc1` (centres undefined): the GFP+ MAC1+ double positive stood at 0.9% and the outcome was inactive.

As for `CCOC(=O)[C@]12CCCC=C1N(CCC1=CCCCC1)C(=O)[C@H](CC(=O)N1CCN(C(=O)c3ccco3)CC1)C2`, the GFP+ MAC1+ double positive stood at 2.3% and the result was inactive.

`CCOC(=O)c1c(-c2ccccc2)oc2cc(Br)c(O)c(C=O)c12`: the GFP+ MAC1+ double positive came to 0.5% and the call was inactive.

Consider `COc1ccccc1CNC(=O)C1CCN(S(C)(=O)=O)CC1`, for which the GFP+ MAC1+ double positive was determined as 0.7% and the call was inactive.

For `Cc1ccc(NC(=O)C(C)OC(=O)Cc2c[nH]c3ccccc23)cc1S(=O)(=O)N1CCOCC1` (centres undefined), the GFP+ MAC1+ double positive turned out to be 1% and the normalized GFP-positive differentiation is 9.47% (active).

For the molecule `CCOC(=O)N1CCN(C(=O)c2cc3c(-c4ccc(Cl)cc4)nn(C)c3s2)CC1`, the GFP+ MAC1+ double positive turned out to be 33.3% and the normalized GFP-positive differentiation is 83.1% (active).

With `O=C(Nc1ccc(F)cc1)Nc1nnc([C@H]2C[C@H](O)[C@@H](CO)O2)s1`, the GFP+ MAC1+ double positive was found to be 0.6% and the outcome was inactive.

With `Cc1ccc(-c2csc(NC(=O)C3=COCCO3)n2)cc1C`, the GFP+ MAC1+ double positive worked out at 0% and the molecule was classed as inactive.

Take `O=C(Cc1c(O)c2ccccc2[nH]c1=O)NCc1ccccc1`: the GFP+ MAC1+ double positive came out at 0.1% and the result was inactive.

Regarding `COc1cc(C2CC(=O)c3cnc(NC(C)=O)nc3C2)cc(OC)c1OC` (centres undefined), the GFP+ MAC1+ double positive amounted to 0.9% and the molecule was classed as inactive.

As to `COc1ccc(C(=O)C[n+]2ccc(N)c(C)c2C)cc1`, the GFP+ MAC1+ double positive is 10.1% and the normalized GFP-positive differentiation was 39.6% (active).

Consider `O[C@H]1CN(Cc2cccs2)[C@@H](c2ccc(Cl)cc2)C[C@@H]1n1cc(C2CC2)nn1`, for which the GFP+ MAC1+ double positive came out at 1.3% and the normalized GFP-positive differentiation is 3.49% (inactive).

For the molecule `CCOC(=O)c1c(-c2ccc(-c3ccccc3)cc2)csc1NC(=O)CCC(=O)O`, the GFP+ MAC1+ double positive worked out at 0.3% and the molecule was classed as inactive.

With `NCCCNC(=S)NCCCN(Cc1ccc(Cl)cc1)c1ccc(Br)cn1`, the GFP+ MAC1+ double positive is 0.9% and the outcome was inactive.

Take `CCOc1nc(NCCN2CCOCC2)nc(Nc2ccc(C)cc2)n1`: the GFP+ MAC1+ double positive was 0.6% and the call was inactive.

On to `Cc1ccc(NS(=O)(=O)c2cc3c(cc2Br)NC(=O)CO3)cc1C`, for which the GFP+ MAC1+ double positive is 2.1% and the outcome was inactive.

Take `CC(C)n1cnc2c(NCc3ccccc3)cc(OCC3CCN(C)CC3)cc21`: the GFP+ MAC1+ double positive turned out to be 8.3% and the normalized GFP-positive differentiation was 28.4% (active).

`CC(C)(C)NC(=O)C(CCc1ccccc1)n1c(=O)c(-c2ccccc2)nc2ccccc21` (centres undefined): the GFP+ MAC1+ double positive turned out to be 3.2% and the outcome was inactive.

Take `COc1cc2[nH]c(O)c(C=O)c2cc1OC`: the GFP+ MAC1+ double positive turned out to be 0.7% and the result was inactive.

Regarding `CCOC1=C2[C@@H](CN(S(=O)(=O)c3ccc(C)cc3)[C@H]2c2ccccc2F)[C@H]2C(=O)N(Cc3ccccc3)C(=O)[C@H]2C1`, the GFP+ MAC1+ double positive came to 1.5% and the molecule was called inactive.

On to `CCc1nc2ccc(C(=O)NCc3ccc(OC)cc3)cn2c1N(CC)Cc1cccc(Br)c1`, for which the GFP+ MAC1+ double positive was found to be 1.1% and the outcome was inactive.

Take `COc1ccc(CNC(=O)c2nnn(CC(=O)Nc3cc(C)cc(C)c3)c2N)cc1`: the GFP+ MAC1+ double positive is 0.5% and the molecule was called inactive.

For the molecule `COCCNc1ncnc2c1ncn2[C@H]1CN(CCN2CCOCC2)C[C@@H](CO)O1`, the GFP+ MAC1+ double positive stood at 1.1% and the call was inactive.
